These results are taken from ChEMBL document CHEMBL1961873, “Compounds: GSK PKIS; Assays: Nanosyn kinase panel” (2012).

Assay [1] has as its target Sphingosine kinase 1 (Homo sapiens) (UniProt Q9NYA1). The following applies: at 1 µM.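 Further: mean SPHK1 inhibition value reported from the GSK PKIS kinase panel screen.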
Assay [2] has as its target T1, Sphingosine kinase 2 (Homo sapiens) (UniProt Q9NRA0).
T1 sequence (whole entry): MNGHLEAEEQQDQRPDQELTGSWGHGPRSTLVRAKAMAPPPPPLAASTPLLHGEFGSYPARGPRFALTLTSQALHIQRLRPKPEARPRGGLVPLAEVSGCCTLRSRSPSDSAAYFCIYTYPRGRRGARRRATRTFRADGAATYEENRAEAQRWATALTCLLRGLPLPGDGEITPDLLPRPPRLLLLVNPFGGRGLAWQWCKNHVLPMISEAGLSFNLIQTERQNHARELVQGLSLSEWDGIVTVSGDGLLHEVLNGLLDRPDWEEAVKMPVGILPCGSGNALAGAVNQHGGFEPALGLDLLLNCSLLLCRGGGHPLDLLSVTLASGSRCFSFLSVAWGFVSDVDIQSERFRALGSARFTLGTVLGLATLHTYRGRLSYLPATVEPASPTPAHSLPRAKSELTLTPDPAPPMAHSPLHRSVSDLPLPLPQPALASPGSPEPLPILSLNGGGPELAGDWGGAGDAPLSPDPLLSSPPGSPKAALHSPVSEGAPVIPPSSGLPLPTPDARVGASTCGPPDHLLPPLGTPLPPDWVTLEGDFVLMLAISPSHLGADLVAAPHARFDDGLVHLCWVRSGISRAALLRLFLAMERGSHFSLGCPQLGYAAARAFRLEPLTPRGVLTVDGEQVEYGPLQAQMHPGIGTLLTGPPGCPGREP
The following applies: at 0.1 µM.

Assay [3] has as its target T1, Sphingosine kinase 2 (Homo sapiens). Particulars: at 1 µM.
The target of assay [4] is Casein kinase II subunit alpha (Homo sapiens) (UniProt P68400). Particulars: at 0.1 µM.
Chain of Casein kinase II subunit alpha (Homo sapiens) (P68400 whole entry, looked up): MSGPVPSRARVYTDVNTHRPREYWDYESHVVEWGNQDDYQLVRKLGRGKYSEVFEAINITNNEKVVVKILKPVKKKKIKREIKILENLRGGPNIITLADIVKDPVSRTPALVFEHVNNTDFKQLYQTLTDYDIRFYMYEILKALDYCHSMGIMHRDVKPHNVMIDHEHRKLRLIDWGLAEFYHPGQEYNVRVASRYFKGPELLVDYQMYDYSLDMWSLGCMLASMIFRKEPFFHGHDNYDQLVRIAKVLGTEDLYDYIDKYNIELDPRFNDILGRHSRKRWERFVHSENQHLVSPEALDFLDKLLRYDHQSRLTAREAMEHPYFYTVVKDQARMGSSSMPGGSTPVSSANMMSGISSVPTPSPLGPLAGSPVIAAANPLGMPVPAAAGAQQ
Assay [5] has the same target. The following applies: at 1 µM.
The target in assay [6] is T2, Inhibitor of nuclear factor kappa-B kinase subunit alpha (Homo sapiens) (UniProt O15111).
T2 sequence (whole entry): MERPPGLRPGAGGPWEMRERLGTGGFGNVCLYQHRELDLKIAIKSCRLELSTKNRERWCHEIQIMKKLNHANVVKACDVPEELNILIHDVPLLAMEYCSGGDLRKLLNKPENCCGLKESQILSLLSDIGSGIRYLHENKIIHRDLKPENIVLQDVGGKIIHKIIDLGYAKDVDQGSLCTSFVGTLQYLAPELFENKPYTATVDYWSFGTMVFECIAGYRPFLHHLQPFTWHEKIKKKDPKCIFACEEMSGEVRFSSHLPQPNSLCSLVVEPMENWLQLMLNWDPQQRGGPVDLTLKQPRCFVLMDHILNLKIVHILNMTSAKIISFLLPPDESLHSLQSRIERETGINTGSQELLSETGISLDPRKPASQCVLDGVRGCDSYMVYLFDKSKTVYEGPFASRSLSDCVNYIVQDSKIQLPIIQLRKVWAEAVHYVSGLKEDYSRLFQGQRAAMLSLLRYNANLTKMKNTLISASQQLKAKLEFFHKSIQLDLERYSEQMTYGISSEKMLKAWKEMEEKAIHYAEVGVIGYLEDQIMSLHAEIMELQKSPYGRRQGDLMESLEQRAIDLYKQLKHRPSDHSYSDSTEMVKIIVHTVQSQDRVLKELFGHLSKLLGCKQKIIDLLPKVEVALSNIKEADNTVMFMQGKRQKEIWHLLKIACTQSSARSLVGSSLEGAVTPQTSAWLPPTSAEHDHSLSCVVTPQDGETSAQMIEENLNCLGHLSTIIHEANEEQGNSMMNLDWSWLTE
Particulars: at 0.1 µM.

The target of assay [7] is T2, Inhibitor of nuclear factor kappa-B kinase subunit alpha (Homo sapiens). The following applies: at 1 µM.
Assay [8] has as its target T3, Inhibitor of nuclear factor kappa-B kinase subunit beta (Homo sapiens) (UniProt O14920).
T3 sequence (whole entry): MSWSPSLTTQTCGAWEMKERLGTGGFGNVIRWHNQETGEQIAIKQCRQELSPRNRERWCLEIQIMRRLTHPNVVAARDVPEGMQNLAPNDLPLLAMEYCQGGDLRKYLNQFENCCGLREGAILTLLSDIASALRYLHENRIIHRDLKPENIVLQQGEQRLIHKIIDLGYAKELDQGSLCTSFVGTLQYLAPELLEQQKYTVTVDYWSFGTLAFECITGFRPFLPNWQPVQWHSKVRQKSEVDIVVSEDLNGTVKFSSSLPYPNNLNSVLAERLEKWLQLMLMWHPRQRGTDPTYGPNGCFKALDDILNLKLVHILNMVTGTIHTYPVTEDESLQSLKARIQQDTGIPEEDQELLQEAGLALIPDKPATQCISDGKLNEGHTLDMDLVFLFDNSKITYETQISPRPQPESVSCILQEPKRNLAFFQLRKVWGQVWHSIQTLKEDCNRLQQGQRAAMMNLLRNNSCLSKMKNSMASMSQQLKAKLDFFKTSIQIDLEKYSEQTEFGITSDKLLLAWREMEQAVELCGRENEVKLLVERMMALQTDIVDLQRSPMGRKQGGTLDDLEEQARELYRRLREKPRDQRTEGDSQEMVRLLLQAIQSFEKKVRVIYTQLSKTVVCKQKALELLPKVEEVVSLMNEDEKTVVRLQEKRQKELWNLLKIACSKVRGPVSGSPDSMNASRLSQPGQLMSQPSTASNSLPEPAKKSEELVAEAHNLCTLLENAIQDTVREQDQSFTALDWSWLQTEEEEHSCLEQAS
Particulars: at 0.1 µM.

Assay [9] addresses T3, Inhibitor of nuclear factor kappa-B kinase subunit beta (Homo sapiens). Particulars: at 1 µM.
The target of assay [10] is T4, Inhibitor of nuclear factor kappa-B kinase subunit epsilon (Homo sapiens) (UniProt Q14164).
T4 sequence (whole entry): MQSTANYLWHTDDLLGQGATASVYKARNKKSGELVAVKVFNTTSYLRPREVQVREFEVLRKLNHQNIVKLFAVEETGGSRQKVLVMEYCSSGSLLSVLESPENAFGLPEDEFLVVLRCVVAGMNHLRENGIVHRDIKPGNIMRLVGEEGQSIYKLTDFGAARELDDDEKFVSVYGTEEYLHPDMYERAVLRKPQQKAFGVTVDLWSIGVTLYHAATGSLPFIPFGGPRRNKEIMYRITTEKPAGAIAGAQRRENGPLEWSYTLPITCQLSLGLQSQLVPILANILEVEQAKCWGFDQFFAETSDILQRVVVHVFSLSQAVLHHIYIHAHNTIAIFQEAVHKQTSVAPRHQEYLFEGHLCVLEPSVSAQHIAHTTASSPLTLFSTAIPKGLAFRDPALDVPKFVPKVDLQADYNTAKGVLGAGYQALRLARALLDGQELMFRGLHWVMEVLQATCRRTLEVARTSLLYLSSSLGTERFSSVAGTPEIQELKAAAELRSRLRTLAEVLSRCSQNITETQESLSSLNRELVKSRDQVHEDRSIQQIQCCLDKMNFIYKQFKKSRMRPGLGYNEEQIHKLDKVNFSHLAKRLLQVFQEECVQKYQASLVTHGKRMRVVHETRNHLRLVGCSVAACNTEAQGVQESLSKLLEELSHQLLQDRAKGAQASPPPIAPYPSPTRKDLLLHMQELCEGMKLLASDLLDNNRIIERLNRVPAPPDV
Particulars: at 0.1 µM.

The target of assay [11] is T4, Inhibitor of nuclear factor kappa-B kinase subunit epsilon (Homo sapiens). Particulars: at 1 µM.
Assay [12] deals with T5, Serine/threonine-protein kinase Nek1 (Homo sapiens) (UniProt Q96PY6).
T5 sequence (whole entry): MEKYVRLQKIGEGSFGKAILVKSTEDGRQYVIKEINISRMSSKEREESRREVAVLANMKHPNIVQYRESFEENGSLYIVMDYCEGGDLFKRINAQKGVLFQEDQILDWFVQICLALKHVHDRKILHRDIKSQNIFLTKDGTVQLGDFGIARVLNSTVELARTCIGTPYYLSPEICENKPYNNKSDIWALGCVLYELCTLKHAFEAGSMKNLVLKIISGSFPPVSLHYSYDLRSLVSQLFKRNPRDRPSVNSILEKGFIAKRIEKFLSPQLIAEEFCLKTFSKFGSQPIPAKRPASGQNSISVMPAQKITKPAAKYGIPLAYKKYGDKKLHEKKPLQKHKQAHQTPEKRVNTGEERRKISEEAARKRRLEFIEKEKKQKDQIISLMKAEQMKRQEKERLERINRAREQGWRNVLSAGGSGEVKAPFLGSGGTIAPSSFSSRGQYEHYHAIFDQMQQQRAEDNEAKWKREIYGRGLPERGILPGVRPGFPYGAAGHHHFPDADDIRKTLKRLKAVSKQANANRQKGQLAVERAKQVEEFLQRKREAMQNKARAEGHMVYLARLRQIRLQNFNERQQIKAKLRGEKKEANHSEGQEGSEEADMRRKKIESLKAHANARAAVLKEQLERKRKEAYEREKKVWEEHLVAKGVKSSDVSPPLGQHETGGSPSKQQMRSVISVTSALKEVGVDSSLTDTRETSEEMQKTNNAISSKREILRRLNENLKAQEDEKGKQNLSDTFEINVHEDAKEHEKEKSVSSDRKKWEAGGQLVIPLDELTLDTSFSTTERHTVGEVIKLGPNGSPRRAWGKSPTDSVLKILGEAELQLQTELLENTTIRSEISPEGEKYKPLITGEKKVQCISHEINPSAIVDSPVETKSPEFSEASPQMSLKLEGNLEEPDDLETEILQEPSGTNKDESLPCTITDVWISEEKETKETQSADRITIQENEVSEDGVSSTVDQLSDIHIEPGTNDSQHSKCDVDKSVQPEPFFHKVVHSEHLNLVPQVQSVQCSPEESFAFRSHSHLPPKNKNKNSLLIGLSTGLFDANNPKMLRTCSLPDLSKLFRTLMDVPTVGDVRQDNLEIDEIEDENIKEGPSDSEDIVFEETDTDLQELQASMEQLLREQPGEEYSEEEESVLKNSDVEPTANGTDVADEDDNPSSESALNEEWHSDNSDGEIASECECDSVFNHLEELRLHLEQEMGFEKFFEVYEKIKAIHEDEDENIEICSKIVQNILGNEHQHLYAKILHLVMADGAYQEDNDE
Particulars: at 0.1 µM.

For assay [13], the target named is T5, Serine/threonine-protein kinase Nek1 (Homo sapiens). The following applies: at 1 µM.
Assay [14] has as its target T6, Serine/threonine-protein kinase Nek2 (Homo sapiens) (UniProt P51955).
T6 sequence (whole entry): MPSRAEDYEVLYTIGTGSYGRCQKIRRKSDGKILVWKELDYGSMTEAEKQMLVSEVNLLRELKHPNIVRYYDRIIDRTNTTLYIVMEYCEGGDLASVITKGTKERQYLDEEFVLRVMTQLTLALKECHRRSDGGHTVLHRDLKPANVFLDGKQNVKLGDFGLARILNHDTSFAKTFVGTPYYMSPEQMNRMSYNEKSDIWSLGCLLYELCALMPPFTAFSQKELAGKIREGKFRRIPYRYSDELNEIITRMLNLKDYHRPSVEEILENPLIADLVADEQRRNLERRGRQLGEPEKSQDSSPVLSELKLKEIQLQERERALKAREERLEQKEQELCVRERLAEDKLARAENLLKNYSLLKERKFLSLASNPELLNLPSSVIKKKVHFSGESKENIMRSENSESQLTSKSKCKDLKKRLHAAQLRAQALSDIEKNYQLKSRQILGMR
The following applies: at 0.1 µM.

Assay [15] has as its target T6, Serine/threonine-protein kinase Nek2 (Homo sapiens). The following applies: at 1 µM.
For assay [16], the target named is Serine/threonine-protein kinase Nek6 (Homo sapiens) (UniProt Q9HC98). Particulars: at 0.1 µM.
Chain of Serine/threonine-protein kinase Nek6 (Homo sapiens) (Q9HC98 whole entry): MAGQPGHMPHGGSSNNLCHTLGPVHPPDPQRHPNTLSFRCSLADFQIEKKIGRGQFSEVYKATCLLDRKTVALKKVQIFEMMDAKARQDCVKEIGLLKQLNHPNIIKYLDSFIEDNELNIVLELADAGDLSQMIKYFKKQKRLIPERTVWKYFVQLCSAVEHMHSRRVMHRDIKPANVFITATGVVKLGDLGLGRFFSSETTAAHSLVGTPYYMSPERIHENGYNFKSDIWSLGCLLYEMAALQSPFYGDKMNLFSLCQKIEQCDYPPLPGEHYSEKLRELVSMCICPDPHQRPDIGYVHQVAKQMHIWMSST
Assay [17] has the same target. The following applies: at 1 µM.
Assay [18] has as its target Serine/threonine-protein kinase Nek7 (Homo sapiens) (UniProt Q8TDX7). The following applies: at 0.1 µM.
Assay [19] has the same target. The following applies: at 1 µM.
Assay [20] has as its target T7, Serine/threonine-protein kinase Nek9 (Homo sapiens) (UniProt Q8TD19).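 Further: reported value is the mean percent inhibition of NEK9.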
T7 sequence (whole entry): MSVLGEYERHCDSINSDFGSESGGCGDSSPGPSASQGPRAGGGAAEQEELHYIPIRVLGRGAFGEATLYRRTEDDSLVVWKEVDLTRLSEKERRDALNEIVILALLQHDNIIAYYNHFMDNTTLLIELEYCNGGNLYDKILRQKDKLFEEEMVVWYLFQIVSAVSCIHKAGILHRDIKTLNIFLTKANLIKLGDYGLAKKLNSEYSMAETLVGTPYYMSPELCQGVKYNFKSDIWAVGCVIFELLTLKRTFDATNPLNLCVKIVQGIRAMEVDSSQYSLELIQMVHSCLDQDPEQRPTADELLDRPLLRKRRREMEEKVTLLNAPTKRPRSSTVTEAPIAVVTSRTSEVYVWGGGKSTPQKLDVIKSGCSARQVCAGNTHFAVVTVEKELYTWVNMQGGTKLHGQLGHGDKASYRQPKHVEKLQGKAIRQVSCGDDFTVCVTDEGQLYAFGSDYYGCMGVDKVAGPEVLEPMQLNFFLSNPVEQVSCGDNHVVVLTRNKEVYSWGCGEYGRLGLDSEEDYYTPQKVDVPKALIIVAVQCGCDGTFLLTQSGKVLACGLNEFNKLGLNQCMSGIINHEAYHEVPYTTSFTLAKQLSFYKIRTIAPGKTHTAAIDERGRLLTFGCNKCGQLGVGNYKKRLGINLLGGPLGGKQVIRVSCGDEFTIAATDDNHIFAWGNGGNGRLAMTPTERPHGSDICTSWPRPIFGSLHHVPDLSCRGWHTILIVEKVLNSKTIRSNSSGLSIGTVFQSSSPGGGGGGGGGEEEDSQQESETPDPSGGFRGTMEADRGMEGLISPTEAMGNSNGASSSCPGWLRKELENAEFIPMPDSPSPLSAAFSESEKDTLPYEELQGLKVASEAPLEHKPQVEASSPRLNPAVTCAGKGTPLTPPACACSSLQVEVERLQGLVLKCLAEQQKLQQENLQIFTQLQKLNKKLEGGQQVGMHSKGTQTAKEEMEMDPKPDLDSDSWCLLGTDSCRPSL
The following applies: at 0.1 µM.

Chain of Serine/threonine-protein kinase Nek7 (Homo sapiens) (Q8TDX7 whole entry, looked up): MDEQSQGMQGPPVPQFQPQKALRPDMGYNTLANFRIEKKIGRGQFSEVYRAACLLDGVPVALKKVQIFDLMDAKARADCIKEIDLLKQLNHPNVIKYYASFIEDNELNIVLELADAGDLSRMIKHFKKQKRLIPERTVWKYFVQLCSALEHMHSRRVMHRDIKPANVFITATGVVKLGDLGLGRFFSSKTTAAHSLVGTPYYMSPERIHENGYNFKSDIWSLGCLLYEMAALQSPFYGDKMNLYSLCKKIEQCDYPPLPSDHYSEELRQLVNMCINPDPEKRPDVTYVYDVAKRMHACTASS
Chain of Sphingosine kinase 1 (Homo sapiens) (Q9NYA1 whole entry): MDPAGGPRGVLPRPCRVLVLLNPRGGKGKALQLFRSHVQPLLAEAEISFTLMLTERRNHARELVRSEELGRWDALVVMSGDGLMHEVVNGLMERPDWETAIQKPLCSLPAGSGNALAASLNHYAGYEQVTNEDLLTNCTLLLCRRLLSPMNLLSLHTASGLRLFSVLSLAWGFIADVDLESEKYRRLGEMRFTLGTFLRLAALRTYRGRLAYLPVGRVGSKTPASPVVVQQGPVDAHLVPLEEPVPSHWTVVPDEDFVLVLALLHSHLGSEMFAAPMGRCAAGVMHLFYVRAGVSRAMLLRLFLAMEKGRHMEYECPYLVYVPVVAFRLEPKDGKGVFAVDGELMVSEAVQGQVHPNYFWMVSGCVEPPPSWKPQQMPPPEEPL

In the case of `Cc1cc(O)cc(C)c1/C=C/c1cncc(C(N)=O)c1`, the inhibition – broadly, the relative decrease from the control value, in per cent – in assay [1] was -2.84%; in assay [2], 0.32%; in assay [3] it was 0.47%; in [4], 2%; in [5], 1.41%; in [6], 7.66%. Further, the inhibition amounted to 1.26% in assay [7]; 1.7% in assay [8]; 1.13% in assay [9]; 1.74% in assay [10]; 91.3% in assay [11]; 1.8% in [12]. Moreover, the inhibition in assay [13] came to 2.95%; in [14] it was 3.02%; in assay [15], 1.69%; in assay [16], 3.18%; in assay [17], 1.92%; in assay [18], 4.15%. Besides, the values for the inhibition in [19] and in assay [20] were 3.89% and 5.2%, respectively.
